From PubChem BioAssay (NCATS)
Calls of active or inactive are those of the source. Calls come from the whole dose curve.

Assay: qHTS drug screen for cell cycle checkpoint inhibitors in PARPi-resistant BRCA-mutant ovarian cancer cell lines. (AID 1963452)
Conditions: PEO1/OlaR viability, CellTiter-Glo luminescence, 96 h, stronger effect = lower value
Method in brief: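 PEO1, PEO4 and PEO1/OlaR ovarian cancer cells, 600 per well, exposed 96 h at 37C to a dilution series. Viability read by CellTiter-Glo luminescence, normalized to DMSO and empty wells; activity summarized as Z-AUC.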

[1] = measured here: PEO1 parental Z-AUC

| SMILES | Z-AUC | Z-AUC [1] | Z-AUC (measured here: PEO4 Z-AUC) |
| --- | --- | --- | --- |
| CCN(CC)CCCC(C)Nc1nc(C)cc(Nc2ccc3nc(C)cc(N)c3c2)n1 (stereo unspecified) | 0.723 (inactive) | 0.692 | 0.29 |
| CCn1c(-c2nonc2N)nc2c(C#CC(C)(C)O)ncc(OC[C@H]3CCCNC3)c21 | 1.22 (inactive) | 0.92 | 1.41 |
| COc1cc(Oc2ccnc3cc(OC)c(OC)cc23)ccc1NC(=O)NC(C)c1nccs1 (stereo unspecified) | -0.894 (inactive) | -0.402 | -0.764 |
| Cc1ccc(NC(=O)c2cccc(C(C)(C)C#N)c2)cc1Nc1ccc2ncn(C)c(=O)c2c1 | 0.851 (inactive) | 0.186 | 0.24 |
| CN(C)c1ccc(Nc2nc(N)n(C(=O)c3c(F)cccc3F)n2)cc1 | 0.994 (inactive) | 0.58 | 0.398 |
| COc1ccc(CCN2CCN(CCCc3ccccc3)CC2)cc1OC | -0.614 (inactive) | -0.141 | -0.419 |
| O=C(Nc1nc2ccccc2n1CCN1CCOCC1)c1cccc([N+](=O)[O-])c1 | 1.54 (inactive) | 1.06 | 1.04 |
| Fc1ccc(Cl)cc1-c1nc(Nc2ccncc2)c2nccnc2n1 | 0.985 (inactive) | 1.18 | 1.09 |
| Cc1cccc(-c2[nH]c(C(C)(C)C)nc2-c2ccc3nccnc3c2)n1 | 0.914 (inactive) | 0.697 | 0.424 |
| CCc1cc(Nc2nccc(-c3c(-c4ccc(OC)c(C(=O)Nc5c(F)cccc5F)c4)nc4ccccn34)n2)c(OC)cc1N1CCC(N2CCN(S(C)(=O)=O)CC2)CC1 | -0.4 (inactive) | -0.657 | -0.933 |
| COc1ccccc1[C@H](c1cccc2ccccc12)[C@@](C)(C#N)C(=O)N1CCC(c2cccc(C(F)(F)F)c2)CC1 | 1.34 (inactive) | 1.15 | 1.29 |
| c1ccc(-c2nn3c(c2-c2ccnc4cc(OCCN5CCOCC5)ccc24)CCC3)nc1 | 0.744 (inactive) | 0.379 | 0.692 |
| COc1ccc2c3n(c(=NC(=O)c4cccnc4)nc2c1OC)CCN3 | -0.738 (inactive) | -0.328 | -0.378 |
| CC[C@H](Nc1ncnc2nc[nH]c12)c1nc2cccc(F)c2c(=O)n1-c1ccccc1 | 0.714 (inactive) | 0.526 | 0.476 |
| Cn1cc(-c2ccc3nnc(C(F)(F)c4ccc5ncccc5c4)n3n2)cn1 | -0.354 (inactive) | 0.00451 | 0.204 |
| CS(=O)(=O)c1cccc(CNc2nc(Nc3ccc4c(c3)CCC(=O)N4)ncc2C(F)(F)F)c1 | -0.784 (inactive) | -1.23 | -1.25 |
| O=C(c1cc(Cc2n[nH]c(=O)c3ccccc23)ccc1F)N1CCN(C(=O)C2CC2)CC1 | 0.491 (inactive) | -0.378 | 0.0684 |
| CN(C)c1ccc(C2Nc3ccc4ccccc4c3C3=C2C(=O)CC(C)(C)C3)cc1Br (stereo unspecified) | -0.197 (inactive) | -0.276 | 0.333 |
| CCC(C)(C)C(=O)O[C@H]1C[C@@H](C)C=C2C=C[C@H](C)[C@H](CC[C@@H]3C[C@@H](O)CC(=O)O3)[C@H]21 | 1.29 (inactive) | 1.6 | 2.06 |
| CCCC(CCC)C(=O)O | 0.56 (inactive) | 0.704 | 0.624 |
| COc1ccc(C2=N[C@H](c3ccc(Cl)cc3)[C@H](c3ccc(Cl)cc3)N2C(=O)N2CCNC(=O)C2)c(OC(C)C)c1 | 0.858 (inactive) | 0.454 | 1.13 |
| Oc1cccc(-c2nc(N3CCOCC3)c3oc4ncccc4c3n2)c1 | -0.82 (inactive) | -0.749 | -0.797 |
